Assay results: the supplement of paper PMC4840960

Test system: E18 rat cortical neuron-glia co-culture
Experiment: fiber score / MBP score (myelination specific beyond OL differentiation) (ratio); higher = more myelination-specific MBP alignment
Conditions: 1 µM; treatment time: 8 days (DIV5-DIV13)
Outline: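 Reported values are fiber score (continuous MBP fiber length per Olig2+ nucleus) divided by MBP score (thresholded MBP area × intensity per Olig2+ nucleus). They come from primary E18 rat cortical co-cultures treated with library compounds at 1 or 5 µM in myelination medium from DIV5 to DIV13, then fixed in 4 % paraformaldehyde, immunostained for MBP and Olig2 with DAPI, and analysed over four 10X fields per well in duplicate wells.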

Row | SMILES | fiber score / MBP score
1 | Oc1ccc(C2CNCCc3c2cc(O)c(O)c3Cl)cc1 (stereo not given) [Fenoldopam] | 0.941
2 | COc1ccc(CC(C)NCC(O)c2ccc(O)c(NC=O)c2)cc1 (stereo not given) [Formoterol] | 0.702
3 | C[C@](N)(Cc1ccc(O)c(O)c1)C(=O)O [Methyldopa] | 1.28
4 | Cc1cccc(C)c1OCC(C)N (stereo not given) [Mexiletine] | 0.887
5 | N=C(N)NC(=O)c1nc(Cl)c(N)nc1N [Amiloride] | 0.887
6 | CCN1CCN(C(=O)N[C@@H](C(=O)N[C@@H]2C(=O)N3[C@@H]2SC(C)(C)[C@@H]3C(=O)O)c2ccccc2)C(=O)C1=O [Piperacillin] | 0.703
7 | Oc1ncnc2[nH]ncc12 [Allopurinol] | 1.01
8 | C=CC1=C(C(=O)O)N2C(=O)[C@@H](NC(=O)/C(=N\OCC(=O)O)c3csc(N)n3)[C@H]2SC1 [Cefixime] | 0.945
9 | CC(C)NCC(O)COc1ccc(CCOCC2CC2)cc1 (stereo not given) [Betaxolol] | 0.636
10 | CC1=C(/C=C/C(C)=C/C=C/C(C)=C/C(=O)O)C(C)(C)CCC1 [Retinoic Acid] | 0.93
11 | Cc1onc(-c2ccccc2)c1-c1ccc(S(N)(=O)=O)cc1 [Valdecoxib] | 0.873
12 | CC(C)(C#N)c1cc(Cn2cncn2)cc(C(C)(C)C#N)c1 [Anastrozole] | 0.803
13 | Cc1cnc(C(=O)NCCc2ccc(S(=O)(=O)NC(=O)NC3CCCCC3)cc2)cn1 [Glipizide] | 1.13
14 | O=C1c2c(O)cc(O)cc2O[C@H](c2ccc(O)c(O)c2)[C@H]1O [Distylin] | 0.8
15 | NC(=O)c1cnccn1 [Pyrazinamide] | 0.64
